# Pf Dd2 growth – blocks growth of Plasmodium falciparum Dd2 parasites | P. falciparum Dd2 growth, SYBR Green, 72 h; hits give low values | activity change, % at 10 µM | 94,000 compounds, 2.3% hits | AID 1159554; in the data active means activity change below about -80%
# C diff growth – inhibitors of Clostridium difficile growth. AID 1259249. growth activity, negative = inhibition, % at 16 µg/mL (by protocol). 86,000 compounds, 0.25% hits. Clostridium difficile clinical isolate growth, OD600, 24 h; hits give low values;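 active means mean growth activity at or below -80% and every replicate also at or below -80%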
# T cruzi growth – blocks T. cruzi growth in NIH3T3 culture; inhibition, % at 8.34 µM; T. cruzi beta-gal in NIH3T3, GalScreen luminescence, 90 h; 77,000 compounds, 5.9% hits;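 active means mean inhibition above about 93%, with at least 55% of replicates each passing it, limit read from the data, passing the limit was not always enough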
# Hits are given with their value; n = inactive; x = no result shown. Most compounds without a hit are left out; they make up all but 6.7% or so of the library.
SMILES,Pf Dd2 growth,C diff growth,T cruzi growth
COc1ccc(NC(=O)Nc2ccc3c(c2)CC(=O)N([C@H](C)CO)C[C@H](C)[C@@H](CN(C)CC2CCCCC2)O3)cc1,-86.2,n,n
C[C@H](CO)N1C[C@H](C)[C@@H](CN(C)Cc2ccc(C(=O)Nc3ccccc3N)cc2)Oc2c(NC(=O)Nc3ccccc3)cccc2C1=O,-86.0,n,n
COc1ccc2c3c(n(C)c2c1)[C@@H](CO)N(C(=O)c1ccc(F)cc1)CC31CCN(C(=O)c2ccc(F)cc2)CC1,-86,n,x
COc1ccc(CNC(=O)C[C@H]2C=C[C@@H](NS(=O)(=O)c3cccc(OC)c3)[C@@H](CO)O2)cc1,-91,n,x
C[C@@H]1CN([C@H](C)CO)S(=O)(=O)c2ccc(-c3ccccc3)cc2O[C@H]1CN(C)C(=O)C1CCCCC1,n,n,n
C[C@H](C(=O)N(C)C[C@@H]1OCc2ccccc2-c2ccccc2C(=O)N([C@H](C)CO)C[C@@H]1C)c1ccccc1,n,n,n
C[C@@H](C(=O)N(C)C[C@@H]1OCc2ccccc2-c2c(n(C)c3ccccc23)C(=O)N([C@@H](C)CO)C[C@@H]1C)c1ccccc1,-86,n,x
C[C@H](CO)N1C[C@H](C)[C@H](CN(C)S(=O)(=O)c2ccccc2)Oc2ncc(C#CC(C)(C)O)cc2C1=O,n,x,x
CC(C)CC#Cc1ccc2c(c1)O[C@H](CN(C)S(=O)(=O)c1ccc(F)cc1)[C@@H](C)CN([C@@H](C)CO)S2(=O)=O,n,n,x
C[C@@H]1CN([C@@H](C)CO)C(=O)c2cc(NS(=O)(=O)c3ccc(Cl)cc3)ccc2O[C@@H](C)CCCCO[C@@H]1CN(C)Cc1ccc2c(c1)OCO2,n,x,n
C[C@@H]1CN([C@H](C)CO)C(=O)c2cc(C3=CCCC3)cnc2O[C@@H]1CN(C)C(=O)Nc1cccc(F)c1,n,n,x
CC(C)NC(=O)N1CCCCN2[C@H](CO)[C@@H](c3ccc(C#C[C@H](C)O)cc3)[C@H]2C1,n,n,n
COc1ccc2c3c([nH]c2c1)[C@H](CO)N(C(=O)C1CCCC1)CC31CCN(C)CC1,n,n,x
COc1ccc2c3c(n(C)c2c1)[C@@H](CO)N(Cc1ccccc1Cl)CC31CN(C(C)=O)C1,n,n,x
C[C@@H]1CN([C@@H](C)CO)C(=O)Cc2cc(NS(=O)(=O)c3ccc(Cl)cc3)ccc2O[C@@H]1CN(C)Cc1ccc(C(=O)Nc2ccccc2N)cc1,-81.9,n,x
CO[C@H]1CN(C)C(=O)c2ccc(NC(=O)c3nc4ccccc4s3)cc2OC[C@@H](C)N(Cc2ccncc2)C[C@H]1C,n,x,x
CCCN(C)C[C@@H]1OCCCC[C@H](C)Oc2ccc(NC(=O)Nc3cccc4ccccc34)cc2C(=O)N([C@H](C)CO)C[C@@H]1C,-88,n,x
C[C@H]1CCCCO[C@H](CN(C)C(=O)NC2CCCCC2)[C@@H](C)CN([C@@H](C)CO)C(=O)c2cc(NC(=O)Nc3ccc(C(F)(F)F)cc3)ccc2O1,n,n,n
COCC(=O)Nc1ccc2c(c1)OC[C@@H](C)N(Cc1ccccc1)C[C@H](C)[C@@H](OC)CN(C)C2=O,n,n,n
C[C@H](CO)N1C[C@H](C)[C@H](CN(C)Cc2ccc(C(=O)Nc3ccccc3N)cc2)Oc2ccc(NC(=O)C3CCCCC3)cc2CC1=O,-84,n,n
COc1ccccc1C#Cc1ccc([C@H]2[C@@H](CO)N3CCCCN(C(=O)C4CCCC4)C[C@H]23)cc1,n,n,n
COc1ccc(NC(=O)Nc2cccc3c2O[C@H](CN(C)Cc2ccc(C(=O)Nc4ccccc4N)cc2)[C@H](C)CN([C@H](C)CO)C3=O)cc1,-92.8,n,n
CC(C)NC(=O)N[C@H]1CC[C@@H](CC(=O)N2CCCCC2)O[C@H]1CO,n,x,n
C[C@H](CO)N1C[C@H](C)[C@@H](CN(C)CC2CC2)Oc2ccc(NC(=O)Nc3cccc4ccccc34)cc2CC1=O,-86.3,n,n
O=C(C[C@@H]1CC[C@@H]2[C@H](COC[C@H](O)CN2C(=O)Nc2ccc3c(c2)OCO3)O1)N1CCN(c2ccccc2)CC1,n,n,x
SMILES,Pf Dd2 growth,C diff growth,T cruzi growth
C[C@@H]1CN([C@@H](C)CO)C(=O)c2cccc(NC(=O)Nc3ccccc3)c2O[C@@H]1CN(C)Cc1ccc(-c2ccccc2)cc1,n,-102,n
COC(=O)C[C@H]1C[C@@H]2c3cc(NC(=O)NC4CCCCC4)ccc3O[C@@H]2[C@@H](CO)O1,n,x,n
OC[C@@H]1[C@@H](c2ccc(-c3cccnc3)cc2)[C@@H]2CN(CC3CCOCC3)CCCCN12,n,n,n
COc1cccc(-c2ccc3c(c2)[C@@H]2[C@@H](CCN2C(=O)C2CCCCC2)[C@H](CO)N3)c1,-89.0,n,x
C[C@H]1CN([C@@H](C)CO)C(=O)c2cc(-c3cncnc3)cnc2O[C@H]1CN(C)C(=O)c1cccc(F)c1,n,n,n
Cn1cnc(CCNC(=O)C[C@@H]2CC[C@H]3[C@@H](COC[C@H](O)CN3C(=O)Nc3ccc(C(F)(F)F)cc3)O2)c1,n,n,n
COc1ccc(CN(C)C[C@@H]2Oc3c(NC(=O)Nc4ccc(C(F)(F)F)cc4)cccc3C(=O)N([C@H](C)CO)C[C@H]2C)cc1,n,n,x
COCC(=O)N1CC2(CN(Cc3cccnc3)C2)c2c(n(C)c3cc(OC)ccc23)[C@H]1CO,n,n,x
C[C@H]1CCCCO[C@H](CN(C)C(=O)Nc2cccc3ccccc23)[C@@H](C)CN([C@@H](C)CO)C(=O)c2cc(NC(=O)Nc3ccc(F)cc3)ccc2O1,n,n,n
O=C(O)C[C@@H]1C[C@@H]2c3cc(NC(=O)c4ccc5c(c4)OCO5)ccc3O[C@@H]2[C@H](CO)O1,n,n,n
C[C@@H]1CN([C@@H](C)CO)C(=O)c2c(c3ccccc3n2C)-c2ccccc2CO[C@H]1CN(C)Cc1cccc(C(F)(F)F)c1,-92,n,x
O=C(Nc1ccccc1)N1CCCCN2[C@H](CO)[C@H](c3ccc(C#Cc4ccccc4)cc3)[C@H]2C1,n,-101,n
CC(C)C#Cc1ccc([C@H]2[C@@H](C#N)N(C(=O)C3CC3)[C@@H]2CO)cc1,n,n,n
COc1ccc(CN(C)C[C@@H]2OCc3cn(nn3)CCCC(=O)N([C@H](C)CO)C[C@H]2C)cc1,-81,n,n
O=C(C[C@@H]1C[C@@H]2c3cc(NC(=O)Nc4ccccc4F)ccc3O[C@@H]2[C@H](CO)O1)NC1CCCCC1,n,n,n
